{"source": "PubChem BioAssay (EPA / NIEHS)", "note": "Results filed as inconclusive are left out. The source made the active and inactive calls. How the source made its calls: active means hit-call score of the fitted dose curve at least 0.9, where 1 is the maximum; inconclusive means response in the unintended direction; inactive means score below 0.9."}
{"experiment": "ATG_M_19_TRANS: Attagene TRANS-FACTORIAL HepG2 Assay for M19 Transcription Factor (Internal Marker) (AID 2282974)", "settings": "HepG2 Attagene TRANS-FACTORIAL M19 internal marker reporter", "how_it_was_run": "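24 h chemical exposure of transiently transfected HepG2 (MRTU library). RNA → oligo(dT) RT → PCR → 6-FAM labelling → HpaI cut → CE fluorescence. Positive-direction fit vs DMSO baseline; background internal-marker readout.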"}
{"smiles": "CC1CCC(=O)O1", "note": "(centres undefined)", "outcome": "inactive"}
{"smiles": "COc1cc(OC)c(OC)cc1C=O", "outcome": "inactive"}
{"smiles": "CC(C)(c1cc(Cl)c(O)c(Cl)c1)c1cc(Cl)c(O)c(Cl)c1", "outcome": "inactive"}
{"smiles": "COCC(=O)N(c1c(C)cccc1C)N1CCOC1=O", "outcome": "inactive"}
{"smiles": "C=COCCCl", "outcome": "inactive"}
{"smiles": "C=CCN(CC=C)C(=O)C(Cl)Cl", "outcome": "inactive"}
{"smiles": "CC(Cc1ccc(C(C)(C)C)cc1)CN1C[C@@H](C)O[C@@H](C)C1", "note": "(some centres undefined)", "outcome": "inactive"}
{"smiles": "CCOC(=O)N(C)N=O", "outcome": "inactive"}
{"smiles": "CCC[N+](=O)[O-]", "outcome": "inactive"}
{"smiles": "CC(C)C#N", "outcome": "inactive"}
{"smiles": "c1ccc(Nc2ccc3ccccc3c2)cc1", "outcome": "inactive"}
{"smiles": "CSc1nc(N=[N+]=[N-])nc(NC(C)C)n1", "outcome": "inactive"}
{"smiles": "CC=Cc1ccc2c(c1)OCO2", "outcome": "inactive"}
{"smiles": "Cc1ccc(OP(=O)(Oc2ccc(C)cc2)Oc2ccc(C)cc2)cc1", "note": "(tested in a mixture with another compound)", "outcome": "inactive"}
{"smiles": "ClC1=C(Cl)[C@]2(Cl)[C@@H]3[C@@H](Cl)[C@H](Cl)C[C@@H]3[C@@]1(Cl)C2(Cl)Cl", "outcome": "inactive"}
{"smiles": "O=S(=O)(c1ccccc1)c1ccccc1", "outcome": "inactive"}
{"smiles": "CCC(C)c1cc(C(C)(C)C)cc(-n2nc3ccccc3n2)c1O", "note": "(centres undefined)", "outcome": "inactive"}
{"smiles": "CC1(C)C(=O)NC(=O)NC1=O", "outcome": "inactive"}
{"smiles": "N#Cc1cccc(C#N)c1", "outcome": "inactive"}
